Assay outcomes (PubChem)
RE007 growth inh = qHTS Assay for Inhibitors of the HIV-1 protein Vpr; S. pombe RE007 Vpr strain, BacTiter-Glo ATP luminescence, 24 h; Potency, µM (top dose mostly 92.2 µM), for inactives: at the highest dose activity change, negative = less growth, actives largely listed as inhibitors; 360,000 tested, 0.21% active; active = well fitted falling curve with a large enough effect; inconclusive = small, poorly fitted or top-dose-only effect; inactive = no such curve, though single readings can be large or run the other way; note: potency is the fitted concentration of half-maximal effect; % is set by controls: 0 for no effect and ±100 for the full control effect; nearly all actives have a fitted effect of over 50% in size
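Fission yeast RE007 carrying one integrated HIV-1 vpr copy, seeded at OD 0.01 in PMG+AL medium with 23 nL pinned compound. Grown 24 h at 30 degrees; viability read by BacTiter-Glo luminescence after 5 min.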
FBPA Giardia inh = qHTS Assay for Inhibitors of Fructose-1,6-bisphosphate Aldolase from Giardia Lamblia. A8B2U2. purified Giardia FBPA. Potency, µM (highest dose often 59.6 µM), inactives show top-dose activity, negative = inhibition, most hits filed as inhibitors. 290,000 tested, 0.71% active; note: potency is the fitted concentration of half-maximal effect; % is set by controls: 0 for no effect and ±100 for the full control effect; nearly all actives have a fitted effect of over 55% in size
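40 nM FBPA preincubated 10 min at RT with compound (up to 57.5 uM final), then substrate plus GAPDH/TPI/NAD/arsenate coupling and diaphorase/resazurin added. Fluorescence read after 20 min at RT, 525/598 nm.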
Tb PYK inh = qHTS of Trypanosoma Brucei Inhibitors | TbPYK enzyme, Kinase-Glo Plus ATP luminescence, 45 min | 410,000 tested, 0.12% active | Potency, µM (series often up to 76.8 µM), for the others: top-dose activity, negative = inhibition, most hits filed as inhibitors; note: potency is the fitted concentration of half-maximal effect; % is set by controls: 0 for no effect and ±100 for the full control effect; nearly all actives have a fitted effect of over 50% in size
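Enzyme and substrate buffer are dispensed first and compound is pin-transferred. ADP at 130 uM final then starts the reaction, which runs 45 min at room temperature. Detection reagent is added for 10 min before luminescence is imaged.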
LmPK inhibitor = qHTS Assay for Inhibitors of Leishmania Mexicana Pyruvate Kinase (LmPK) | purified LmPK, Kinase-Glo ATP luminescence, 1 h | 290,000 tested, 0.37% active | Potency, µM (highest dose often 57.5 µM), inactives show at the highest dose activity change, negative = inhibition, usual class: inhibitors | Q27686; note: potency is the fitted concentration of half-maximal effect; % is set by controls: 0 for no effect and ±100 for the full control effect
Target sequence (Q27686 whole entry, looked up): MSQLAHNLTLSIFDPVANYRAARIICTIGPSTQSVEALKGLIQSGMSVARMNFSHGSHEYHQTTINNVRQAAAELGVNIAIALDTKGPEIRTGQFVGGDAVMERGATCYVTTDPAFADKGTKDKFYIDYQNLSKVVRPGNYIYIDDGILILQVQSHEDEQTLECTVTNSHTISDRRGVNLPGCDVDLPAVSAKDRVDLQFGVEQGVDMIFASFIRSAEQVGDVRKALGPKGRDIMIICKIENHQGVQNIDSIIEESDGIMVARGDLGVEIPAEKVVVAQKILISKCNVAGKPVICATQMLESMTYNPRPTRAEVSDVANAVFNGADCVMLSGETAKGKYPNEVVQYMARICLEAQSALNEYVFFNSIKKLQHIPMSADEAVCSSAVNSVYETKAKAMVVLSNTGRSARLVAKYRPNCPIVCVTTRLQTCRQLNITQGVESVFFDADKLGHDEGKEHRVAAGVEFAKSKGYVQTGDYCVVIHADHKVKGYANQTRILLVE
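Purified LmPK (0.1 nM) with 0.5 mM PEP and 0.1 mM ADP in imidazole buffer pH 7.2 with MgCl2/KCl, 1 h at room temperature. ATP formed was read by luciferase luminescence and normalized to no-enzyme and uninhibited controls.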
Shiga toxin inh = A qHTS for Small Molecule Inhibitors of Shiga Toxin; Vero cells, Shiga toxin protein synthesis inhibition reporter; 290,000 tested, 9.2% active; inhibition, % at 38.7 µM; in the data active = inhibition mostly above about 28%, no sharp cut-off; inactive = mostly below about 43%; note: 0% is about no effect
CHX counter = Cycloheximide Counterscreen for Small Molecule Inhibitors of Shiga Toxin; cell reporter, cycloheximide protein synthesis inhibition counterscreen; AID 2314, 2010; 300,000 tested, 12% active; max response, %; in the data active = max response mostly above about 13%, no sharp cut-off; inactive = mostly below about 14%; note: read at 38.3 µM for the half of the compounds with a filed dose; 0% is about no effect
Starred values were filed as active, the others as inactive; ? = inconclusive; . = no result given; [ ] = remark or other dose. The entries come from a sample that favours hits as a whole. Unless noted, calls come from the whole dose curve; as a rule, active = well fitted curve in the direction sought with a large enough effect; inconclusive = small, poorly fitted or top-dose-only effect, or another doubt; inactive = no such curve, though single readings can be large; an effect the other way counts as inactive or inconclusive.

SMILES	RE007 growth inh	FBPA Giardia inh	Tb PYK inh	LmPK inhibitor	Shiga toxin inh	CHX counter
O=c1[nH]c(N/N=C/c2cc3c(cc2[N+](=O)[O-])OCO3)nc2ccccc12	-26%	-9%	-4%	0%	-2	2
O=C(c1ccccc1)N1CCN(CC#Cc2ccccc2)CC1	7%	4%	-1%	-8%	82*	29*
Cn1cccc1C(=O)OCC(=O)Nc1ccc2c(c1)OCCO2	-8%	.	0%	.	.	.
CNC(=O)c1c(NC(=O)/C=C/c2ccccc2)sc2c1CCC2	.	.	0%	.	.	.
Cc1ccc(-c2nc3c4ccccc4n(CC(=O)NCc4ccc(F)cc4)c(=O)n3n2)cc1	.	.	-1%	.	.	.
COc1ccc(S(=O)(=O)N2CCN(Cc3nc4ccc(C)cc4o3)CC2)cc1Cl	.	.	1%	.	.	.
O=C(CSc1ccc(-c2ccco2)nn1)c1ccccc1	-29%	-27%	?	-14%	32*	24*
CCC(C)NC(=O)/C=C/c1cccs1 (stereo not given)	12%	-2%	-2%	-9%	10	13
O=C(CCn1cnc2ccccc21)N/N=C/c1ccc(O)cc1	-21%	5%	0%	0%	12	3
CC(/C=N/NC(=O)c1nnn(-c2nonc2N)c1C(C)C)=C\c1ccco1	-7%	-8%	0%	1%	5	40*
CN1CCc2nc(NC(=O)c3cccc(OC(F)F)c3)sc2C1	-10%	-8%	1%	6%	23	27*
CCCOC(=O)c1ccc(NC(=O)/C=C/c2cccs2)cc1	-16%	-2%	5%	-5%	73*	33*
C/C(CC(=O)Nc1cccc2c1CCCC2)=N\NC(=O)c1cccc2ccccc12	-8%	5%	-3%	6%	-7	-2
Cc1ccc(C(=O)Oc2oc(-c3ccccc3)nc2C=Nc2ccc(N(C)C)cc2)cc1	-7%	-13%	-12%	-3%	130*	78*
COc1cc(/C=N/Nc2nc(C)cc(C)n2)ccc1OC(=O)c1ccco1	-5%	-11%	-2%	-1%	-7	8
Cc1nc(Cl)sc1C(=O)Nc1ccccc1Cl	-11%	8%	0%	4%	-8	12
NC(=O)/C(=C/c1ccco1)NC(=O)/C=C/c1ccccc1	8%	-4%	3%	-5%	-4	2
CCc1[nH]nc(C(=O)N2CCCC(Nc3cccc(F)c3)C2)c1C (stereo not given)	2%	.	2%	0%	66*	31*
COc1ccc(/C(N)=N/OC(=O)CSc2ccc(C)cc2)cc1	-4%	-4%	-18%	-3%	-7	-2
CC(C)OC(=O)c1ccc(N2C(=O)C3CC=CCC3C2=O)cc1 (stereo not given)	6%	-6%	-1%	-1%	19	20*
O=C(O)c1cnc(-c2ccccc2)nc1Sc1ccccc1Cl	-1%	23%	1%	8%	-5	1
Cc1cc(Br)ccc1NC(=O)c1ccc(NS(=O)(=O)c2c(C)noc2C)cc1	.	.	-4%	.	.	.
CCCCC(=O)NC(c1cccc([N+](=O)[O-])c1)c1c(OC(C)=O)ccc2ccccc12 (stereo not given)	28%	-8%	7%	5%	5	17*
FC(F)(F)c1ccccc1Nc1nccs1	-7%	-5%	?	-18%	-21	-5
Cc1ccc(S(=O)(=O)N(Cc2ccccc2)c2ccccc2C(=O)Nc2ccccc2C(=O)NCc2ccco2)cc1	-2%	-1%	-3%	-1%	55*	31*
SMILES	RE007 growth inh	FBPA Giardia inh	Tb PYK inh	LmPK inhibitor	Shiga toxin inh	CHX counter
CCc1cccc2c(C(=O)COC(=O)c3ccc([N+](=O)[O-])s3)c[nH]c12	?	-9%	2%	2%	46	-2
O=C(CNS(=O)(=O)c1ccccc1)OCC(=O)c1ccc(OC(=O)c2ccccc2)cc1	14%	3%	-11%	5%	32*	15*
Cc1cc(C)n(-c2ccc(C(=O)Nc3cccnc3Cl)cc2)n1	13%	-13%	0%	11%	13	5
CC(=O)Nc1ccc(C(=O)Nc2ccc3c(c2)OCO3)cc1	-5%	-7%	-7%	-5%	57*	18*
CC(=O)Nc1nc2cc3c(cc2s1)OCCO3	1%	-4%	-21%	-19%	29*	44*
N#Cc1c(-n2ncnc2-c2ccc(F)cc2)sc2c1CCCCC2	.	.	-14%	.	.	.
c1ccc2c(c1)ncn2CCCCOc1ccc2c(c1)CCC2	?	?	33%	-4%	37	18*
CNC(=S)N1N=C(c2ccc(C)cc2)CC1c1ccc(OC)cc1 (stereo not given)	9%	-8%	-5%	1%	11	-2
O=C(CSc1nnc(COc2ccccc2)n1Cc1ccco1)c1ccc(F)cc1	0%	-2%	-15%	6%	26	37*
O=Cc1c[nH]c2ccccc12	.	.	.	.	-5	8
C/C(=N\Nc1ncnc2sc(C)c(C)c12)c1ccccn1	?	?	-12%	3%	67*	49*
CCCOc1ccc(-c2nc3ccccc3c(=O)o2)cc1	.	.	-2%	.	.	.
CC(C)(C)c1ccc(/C=C/C(=O)Nc2ccncc2)cc1	-15%	1%	-13%	0%	67*	53*
COc1ccccc1/C=C\C(=O)NCC(=O)N/N=C/c1cccc(OC)c1O	9%	-20%	-1%	8%	-6	-1
CC(C)c1ccc(NC(=O)C(Cc2ccccc2)NS(=O)(=O)c2ccc3c(c2)CCC(=O)N3)cc1 (stereo not given)	.	.	-11%	.	.	.
